The structures appear in SMILES notation. Several values for one entry are separate records, joined by “and”; a condition that tells them apart may be missing. Equal values may be shown once. The panel holds about 83,000 compounds, 20% with a hit somewhere; the sample as a whole holds those more often.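 Compound tested at a single concentration for 48 hours in 96-well plates; a percent growth value below 10 was scored as active.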 Activity calls are given as the source filed them.

This test relates to HL-60(TB) leukemia. The test is described as follows: NCI-60 one-dose screen, 48 h (100 = growth as untreated, 0 = no growth, -100 = all killed). As to conditions: 10 µM unless noted.
As to `COc1cc(NCCCCN=C(N)N)c2ncccc2c1`, the growth was 103% (inactive). `Cc1ccc(-c2noc(CC(=O)c3ccc([N+](=O)[O-])cc3)n2)cc1`: the growth was 65.2% (inactive).

Regarding `CC(=O)Nc1ccc2c(c1)c(NC(C)=O)nn2C(=O)Nc1ccc(Cc2ccccc2)cc1`, the growth was 93.1% (inactive). Turning to `CCN1c2ccccc2C(Cl)(c2ccc(N(C)C)cc2)c2ccccc21`, the growth was 14% (inactive).

With `Cc1[nH]c2ccccc2c(=O)c1CC=C(Cl)Cl`, the growth was 57.5% (inactive). As for `O=C(/C(=C/c1ccc([N+](=O)[O-])cc1)SCc1ccc(Cl)cc1)c1ccc(F)cc1`, the growth is 59.5% (inactive). As for `Cc1c(C(=O)NO)sc2ncnc(Nc3ccc(NC(=S)Nc4ccccc4)cc3)c12`, the growth is 103% (inactive).

As for `COc1ccc(-n2ncn(CCCCCCn3cnn(-c4ccc(OC)cc4)c3=O)c2=O)cc1`, the growth is 86.7% (inactive).

In the case of `Cn1cnc2c(F)c(Nc3ccc(Br)cc3F)c(C(=O)NOCCO)cc21`, the growth is 16.6% (inactive). Regarding `CCN(CC)CCOc1ccc(C(=C(C)c2ccc(Cl)cc2)c2ccc(OCCN(CC)CC)cc2)cc1`, the growth is -55.5% (active).

On to `CC1Cc2c(N(C)C)ncnc2N(C)c2ccc(O)cc21` (stereo unspecified), for which the growth is 81.1% (inactive). For the compound `COc1cc(-c2cc3ncccc3c3[nH]c(=O)c4cccnc4c23)cc(OC)c1OC`, the growth is -7.16% (active). As for `C#Cc1c2c(c(OC)c3c1OCO3)[C@H]([C@H]1OC(=O)c3c1ccc(OC)c3OC)N(C)CC2`, the growth is 72.5% (inactive). Then `Cc1[nH]c2ccc(F)cc2c1CCNC(=O)C1CCN(C(=O)c2ccccc2)CC1`, with 102% [25 µM] (inactive); and `COc1ccc(Nc2cc(Cl)ccc2C(=O)O)cn1`, with 96.3% (inactive); and `COc1ccc2c(c1)C(=O)/C(=C/c1ccccn1)CC2`, with 75.5% (inactive). Regarding `COc1cc(OC)c(C(=O)/C=C/c2ccc(C(F)(F)F)cc2)c(OC)c1`, the growth was 45.1% (inactive). For `COc1nc2c(cc1S(=O)(=O)c1ccccc1)CCc1c-2cnn1-c1cccc(Cl)c1`, the growth is 65.2% (inactive).

For `CN(C)CC(=O)Nc1ccc2ncnc(Nc3ccc(Oc4cccc(C(F)(F)F)c4)c(Cl)c3)c2c1`, the growth was 2.72% (active).

Turning to `FC(F)(F)c1cccc(Nc2ccccc2)c1`, the growth was 92.7% (inactive).

As for `CCCCC1C(=O)N(c2ccccc2)N(c2ccccc2)C1=O`, the growth is 102% (inactive).

As for `Oc1ccc(CN2CCC(N3CCCCC3)CC2)c2cccnc12`, the growth was 28.2% (inactive). The same measure for `CC(=O)OCC(=O)[C@@]1(O)[C@H](C)C[C@H]2[C@@H]3C=C(C)C4=Cc5c(cnn5-c5ccc(F)cc5)C[C@]4(C)[C@H]3[C@@H](O)C[C@@]21C`: 16.3% (inactive); for `N#CC1=C(N)n2nc(-c3ccncc3)nc2NC1c1cccc2ccccc12` (stereo unspecified): 89.8% (inactive); for `COc1ccc(C(=S)c2cc(OC)c(OC)c(OC)c2)cc1OC(=O)CCl`: -33% (active). As to `CCN(CC)CCOc1ccc(-c2nc3cc(Cl)ccc3s2)cc1`, the growth is -74.2% (active).

`CN1CCN(Cc2ccc3c(NNC(=O)c4ccccc4)nc4cc(F)ccc4n23)CC1`: the growth was 7.8% (active). `CCOc1ccc2nc3cc(N)ccc3c(N)c2c1`: the growth is 117% (inactive) and 86.7% (inactive). With `COc1ccc([N+](=O)[O-])cc1OC`, the growth was 85.5% (inactive) and 99.2% (inactive).

Turning to `O=C(Cc1ccc(/C=C/C(=O)c2ncc[nH]2)cc1)Nc1ccc(C(F)(F)F)cc1`, the growth is -5.94% (active). As for `Nc1ccn([C@@H]2O[C@H](COP(=O)(O)O[C@@H]3C[C@H](n4cc(F)c(=O)[nH]c4=O)O[C@@H]3COP(=O)(O)O[C@@H]3C[C@H](n4cc(F)c(=O)[nH]c4=O)O[C@@H]3COP(=O)(O)O[C@@H]3C[C@H](n4cc(F)c(=O)[nH]c4=O)O[C@@H]3COP(=O)(O)O[C@@H]3C[C@H](n4cc(F)c(=O)[nH]c4=O)O[C@@H]3COP(=O)(O)O[C@@H]3C[C@H](n4cc(F)c(=O)[nH]c4=O)O[C@@H]3COP(=O)(O)O[C@@H]3C[C@H](n4cc(F)c(=O)[nH]c4=O)O[C@@H]3COP(=O)(O)O[C@@H]3C[C@H](n4cc(F)c(=O)[nH]c4=O)O[C@@H]3COP(=O)(O)O[C@@H]3C[C@H](n4cc(F)c(=O)[nH]c4=O)O[C@@H]3COP(=O)(O)O[C@@H]3C[C@H](n4cc(F)c(=O)[nH]c4=O)O[C@@H]3COP(=O)(O)O[C@@H]3C[C@H](n4cc(F)c(=O)[nH]c4=O)O[C@@H]3COP(=O)(O)OCCOCCOCCOCCOCCOCCO)[C@H](O)C2O)c(=O)n1` (stereo partly specified), the growth was 38.3% (inactive).

The values above are taken from PubChem BioAssay (NCI).
